# Only some compounds are listed: those with a hit (about 18% of all), similar ones and a draw of the others.
# VDR inhibitor: blocks the human vitamin D receptor; P11473; Potency, µM, inactives show max response, negative = inhibition, hits mostly inhibitors; AID 504847; 400,000 compounds, 0.93% hits; VDR-SRC2-3 peptide fluorescence polarization, 2 h
#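 After 23 nl compound addition and a short centrifugation, plates sat for 2 hours at ambient temperature; polarization of fluorescence then indicated loss of VDR binding to peptide SRC2-3.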
# PLK1 PBD inh: inhibitors of human PLK1 polo-box domain binding; P53350; Plk1 PBD binding of FITC phosphopeptide, fluorescence polarization; Potency, µM, inactives show max response, negative = inhibition, most hits filed as inhibitors; 360,000 compounds, 2.8% hits; note: series mostly up to about 57 µM; nearly all actives have a fitted effect of over 65% in size
# DT40 TDP1 no CPT: qHTS for Inhibitors of human tyrosyl-DNA phosphodiesterase 1 (TDP1): qHTS in cells in absence of CPT; DT40 Tdp1-/- hTDP1 cells, no CPT, ATP luminescence, 48 h; AID 686978, 2013; 420,000 compounds, 15% hits; Potency, µM (series often up to 46.2 µM), without a hit: at the top dose activity change, negative = growth inhibition, hits mostly inhibitors; note: nearly all actives have a fitted effect of over 55% in size
#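 Stably hTDP1-transfected Tdp1-null chicken DT40 cells were treated with library compounds minus camptothecin and grown for at least 48 hr at 37 °C, after which cellular ATP was quantified by luminescence.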
# GCN5L2 inh: blocks human GCN5L2 histone acetyltransferase. Q92830. GCN5L2 HAT assay, ThioGlo1 CoA-SH fluorescence. Potency, µM (highest dose often 58.9 µM), for inactives: at the highest dose activity change, negative = inhibition, usual class: inhibitors. 390,000 compounds, 0.21% hits
#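 qHTS, 1536-well. 20nM enzyme, pH 7.5 HEPES/EDTA/Tween-20 buffer; 15 min compound preinc., RT. Start: 75uM H3(1-25), 70uM AcCoA, 50uM ThioGlo1. Read Ex340/Em540 at t=0 (autofluorescence flag) and t=20 min.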
# TDP1 cell CPT: DT40-hTDP1 cell growth loss with CPT | chicken DT40 Tdp1-/-;hTDP1 cells + 20 nM CPT, ATP luminescence, 48 h | Potency, µM (highest dose often 46.2 µM), inactives show at the highest dose activity change, negative = growth inhibition, usual class: inhibitors | 420,000 compounds, 12% hits; note: nearly all actives have a fitted effect of over 55% in size
#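 Chicken DT40 Tdp1-/- cells complemented with human TDP1, 400 cells/well, exposed to compounds plus 20 nM camptothecin for at least 48 h at 37 C; viability read as ATP content by CellTiter-Glo luminescence.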
# TDP1 inh: TDP1 (human) enzyme inhibition | Q9NUW8 | recombinant TDP1, AlphaScreen DNA substrate cleavage | Potency, µM (highest dose often 130 µM), for inactives: at the top dose activity change, negative = inhibition, most hits filed as inhibitors | 350,000 compounds, 0.28% hits; note: nearly all actives have a fitted effect of over 40% in size
# Target sequence (Q9NUW8 whole entry, looked up): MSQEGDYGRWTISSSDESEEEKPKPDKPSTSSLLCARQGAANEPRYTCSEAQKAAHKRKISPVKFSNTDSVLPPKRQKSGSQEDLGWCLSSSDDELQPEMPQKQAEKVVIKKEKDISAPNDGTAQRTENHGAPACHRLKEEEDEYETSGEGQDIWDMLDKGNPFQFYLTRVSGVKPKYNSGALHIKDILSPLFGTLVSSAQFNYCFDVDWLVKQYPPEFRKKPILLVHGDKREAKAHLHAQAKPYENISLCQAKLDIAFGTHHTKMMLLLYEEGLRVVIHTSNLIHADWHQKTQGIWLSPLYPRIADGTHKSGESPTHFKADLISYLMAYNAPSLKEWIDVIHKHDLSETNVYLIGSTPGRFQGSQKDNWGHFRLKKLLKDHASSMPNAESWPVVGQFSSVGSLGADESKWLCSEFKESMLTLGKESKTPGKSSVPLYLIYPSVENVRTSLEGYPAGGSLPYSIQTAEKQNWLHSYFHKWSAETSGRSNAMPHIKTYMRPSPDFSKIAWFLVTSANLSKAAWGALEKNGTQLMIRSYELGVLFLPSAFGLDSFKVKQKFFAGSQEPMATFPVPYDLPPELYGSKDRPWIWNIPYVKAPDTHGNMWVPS
#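 Steps: enzyme plus compound, 15 min RT; add biotin/phosphotyrosine-FITC oligonucleotide (15 nM final), react 5 min; add donor/acceptor beads (10 ug/ml final), 10 min; read AlphaScreen. Tdp1 at 1 nM final.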
# * marks the source's active call; other numbers are inactive results; ? = inconclusive; / = no result shown; [ ] = dose if it differs, or a comment. Calls come from the whole dose curve; as a rule, active = well fitted curve in the direction sought with a large enough effect; inconclusive = small, poorly fitted or top-dose-only effect, or another doubt; inactive = no such curve, though single readings can be large; an effect the other way counts as inactive or inconclusive. % is set by controls: 0 for no effect and ±100 for the full control effect; potency is the fitted concentration of half-maximal effect.
SMILES,VDR inhibitor,PLK1 PBD inh,DT40 TDP1 no CPT,GCN5L2 inh,TDP1 cell CPT,TDP1 inh
O=C(NCc1ccco1)c1cc([N+](=O)[O-])cc([N+](=O)[O-])c1,-11.3%,1.2%,?,1.3%,?,-3.0%
CCN=C1SC(C(=O)Nc2cccc(Br)c2)CC(=O)N1CC (stereo not given),0.9%,2.0%,?,-3.9%,?,0.0%
COc1ccc(C(=O)N/N=C/c2ccc(OC)c(CN3CCCc4ccccc43)c2)cc1,-20.1%,-9.0%,?,-4.5%,-24.4%,5.5%
Cc1ccc(C(=O)c2c3ccc(C(F)(F)F)cc3[n+]([O-])n2CCCN)cc1,5.0%,6.1%,23.1µM*,-6.2%,23.1µM*,-0.5%
CCN1CCSc2ccc(C(=O)NCc3cc(Br)ccc3OC)cc21,-1.5%,-13.7%,?,-7.8%,16.4µM*,/
CCn1c(SCc2ccc(C#N)cc2)nnc1-c1cccc(Cl)c1,-10.0%,-8.6%,-26.8%,1.5%,-10.2%,-8.7%
O=C(NCc1ccccc1Cl)C(=O)c1cn(CC(=O)N2CCOCC2)c2ccccc12,15.2%,-22.3%,?,0.6%,-17.6%,4.9%
COc1ccc(NC(=O)N2CCC3(CC2)CCN(C(=O)c2ccco2)CC3)cc1,-3.5%,/,-20.0%,15.4%,5.8%,/
CC1C2=C(CC(C)(C)CC2=O)NC2=C1C(=O)CC(C)(C)C2,-13.3%,-4.5%,3.3%,-15.9%,2.2%,3.8%
COc1cc2c(cc1OC)C(COc1ccccc1OC)N(C(=O)c1ccccc1OC)CC2 (stereo not given),-0.2%,/,18.4µM*,1.1%,?,10.4%
Cc1ccc(NC(=O)[C@H](NC(=O)[C@@H]2Cc3ccccc3CN2)c2ccccc2)c(C)c1,-3.8%,2.5%,-28.6%,-0.8%,?,1.6%
COc1cc(OC)cc(-c2cc3nc(C)c(CCC(=O)NCc4ccccc4)c(C)n3n2)c1,-1.7%,-2.0%,18.4µM*,-9.3%,?,3.5%
O=C(NCCn1ccc2ccccc21)c1ccc(Cl)cc1,-21.7%,/,?,-8.3%,?,-8.5%[12.3 µM]
O=c1c(-c2ccccc2)nc2cncnc2n1Cc1ccc(F)cc1,-1.4%,/,20.6µM*,-29.4%,?,/
CN1CCN(C(=S)NC(=O)c2ccc(Br)cc2)CC1,12.9%,2.6%,5.17µM*,0.7%,?,/
Cc1ccc(-c2csc(N3CCC(C(N)=O)(N4CCCCC4)CC3)n2)cc1,-26.1%,-0.6%,20.6µM*,-5.8%,?,-7.8%
N#CN=c1snc(-c2ccccc2Cl)n1-c1ccccc1Cl,-11.2%,/,?,/,?,/
Cn1c(=O)c2c(nc(CN3CCN(CCO)CC3)n2CCc2ccccc2)n(C)c1=O,-23.8%,-5.1%,-14.2%,-0.4%,13.7%,/
CCn1c(SCC(=O)NCc2ccco2)nnc1-c1cccc(N(C)C)c1,/,/,?,/,-31.0%,/
O=C(CSc1ccccc1C(=O)NCc1ccccc1)NC12CC3CC(CC(C3)C1)C2,4.9%,-6.8%,29.1µM*,-0.8%,?,2.6%
COCCNC(=O)C1Cc2c(-c3cccc(NC(C)=O)c3)ccnc2O1 (stereo not given),/,-3.8%,?,/,?,/
C=CCn1c(SCC(=O)NCc2ccco2)nnc1-c1ccc2ccccc2n1,-8.1%,-25.7%,18.4µM*,?,?,-1.1%
O=C(CN1C(=O)NC2(CCCCCCC2)C1=O)Nc1cccc(Br)c1,-2.7%,-6.2%,20.6µM*,-12.8%,16.4µM*,-0.3%
CCOC(=O)CN1C(=O)N[C@@H](CCc2ccccc2)C(C(C)=O)=C1C,-2.7%,-8.4%,-18.2%,/,-2.1%,10.4%[12.3 µM]
COc1cccc(NC(=O)c2oc3ccccc3c2NC(=O)C2CCCCC2)c1,15.1%,/,16.4µM*,-11.6%,?,-6.4%
SMILES,VDR inhibitor,PLK1 PBD inh,DT40 TDP1 no CPT,GCN5L2 inh,TDP1 cell CPT,TDP1 inh
Cc1ccc2[nH]cc(S(=O)(=O)c3ccc(F)cc3)c(=O)c2c1,-10.1%,-3.2%,9.2µM*,0.3%,?,/
Cc1nc2ccc(NC(=O)c3ccc(C)c(S(=O)(=O)N4CCOCC4)c3)cc2s1,-6.4%,-16.4%,?,-0.6%,18.4µM*,1.2%
CCC(=O)Nc1nc(CC(=O)Nc2ccccc2)cs1,0.6%,-10.3%,-21.6%,1.1%,-12.7%,0.0%
COc1c(O)cc2c(c1O)C1OC(CO)C(O)[C@H](O)[C@H]1OC2=O (stereo not given in full),-1.5%,/,18.7%,-0.2%,-4.4%,-1.0%[56.1 µM]
COc1cccc(OCC(O)CN2CCC(CN3C(=O)c4cccc5cccc(c45)C3=O)CC2)c1 (stereo not given),12.3%,-15.7%,7.31µM*,-7.9%,8.2µM*,-2.5%
O=C(CS(=O)c1ccc(C(F)(F)F)cc1[N+](=O)[O-])Oc1ccc(Cl)cc1 (stereo not given),50.1µM*,13.4µM*,11.6µM*,-7.1%,9.2µM*,6.0%
Cc1ccc(Cc2c(-c3cccc(Br)c3)nc3c(C)cc(Br)cn23)cc1,/,-10.7%,?,/,-23.3%,/
CC1=C(C(=O)Nc2ccccc2Cl)C(c2cccc(O)c2)n2ncnc2N1 (stereo not given),-3.7%,/,-2.8%,0.0%,2.9%,3.0%
COc1cc(CNCCc2c[nH]c3ccccc23)ccc1OCc1ccc(F)cc1,-6.2%,1.6%,18.4µM*,-14.0%,14.6µM*,8.8%
C=CCC(O)[C@H](Cc1cnc2ccccc2c1)[C@H](/C=C/CCCC)c1ccccc1 (stereo not given in full),-6.5%,/,/,/,/,-6.8%
C=C(C)Cn1c(=O)c2c(nc3n2CCN3c2cc(C)cc(C)c2)n(C)c1=O,3.3%,/,23.1µM*,-13.5%,-24.0%,5.2%
O=C(O)C1CSC(c2ccc3c(c2)OCO3)N1 (stereo not given),?,10.6µM*,-10.8%,2.0%,8.8%,-5.6%
O=C(Nc1ccc(OCC(=O)N2CCC(Cc3ccccc3)CC2)cc1)c1ccco1,10.9%,-0.9%,29.1µM*,-16.2%,20.6µM*,9.6%
COc1ccc(-c2csc(C(C)(O)c3ccccc3)n2)cn1 (stereo not given),/,-2.2%,?,/,?,/
Cc1ccc(S(=O)(=O)N2CC(C)N(C(=O)N3CCOCC3)C2C)cc1 (stereo not given),9.3%,-27.2%,-0.9%,1.3%,5.3%,/
CC1CCC2C(=O)N3C(CCC(C)C3c3ccc(-c4ccco4)cc3)C(=O)N2C1c1ccc(-c2ccco2)cc1 (stereo not given),/,/,/,/,/,3.55µM*
CCOC(=O)N1CCN(C(=O)CSCC(=O)Nc2nc(-c3ccc(OC)cc3)cs2)CC1,9.8%,-12.4%,20.6µM*,-8.8%,?,8.7%

# Screening results (PubChem BioAssay)
